Screening data (PubChem BioAssay)
Only a selection was taken, and hits are over-represented in it overall.
CBX7 AlphaScr = inhibitors of human CBX7 binding to H3K27me3 peptide; 66,000 tested, 1.1% active; AlphaScreen His6-CBX7 / biotin-H3K27me3 peptide binding; hits give low values; O95931; normalised signal (fraction of DMSO) (concentration not given with the values); in the data active = normalised signal below about 0.5
Target sequence (O95931 whole entry, looked up): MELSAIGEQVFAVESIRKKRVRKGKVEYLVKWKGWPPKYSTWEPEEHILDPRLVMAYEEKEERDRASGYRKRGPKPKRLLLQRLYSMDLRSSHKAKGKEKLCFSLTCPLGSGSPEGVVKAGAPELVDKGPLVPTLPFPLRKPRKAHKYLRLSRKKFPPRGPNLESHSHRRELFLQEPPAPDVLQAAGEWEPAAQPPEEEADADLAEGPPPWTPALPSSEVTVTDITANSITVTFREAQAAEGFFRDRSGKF
Numbers without * were called inactive.

SMILES	CBX7 AlphaScr
Oc1c(Br)cc(CN2CCCCC2)c2cccnc12	0.0057*
O=C(O)c1cccc(Nc2nc(-c3ccccn3)cs2)c1	0.15*
COc1cc(OC)cc(C(=O)Nc2c3c(nn2-c2ccc(Oc4ccccc4)cc2)CSC3)c1	0.85
Cc1nc(SCC(=O)c2ccc3c(c2)OCCO3)c2cc(-c3ccccc3)sc2n1	1
Cc1c(C(=O)NCc2ccccc2Cl)oc2ccc(S(=O)(=O)N(C)C3CCCCC3)cc12	0.95
Oc1cccc(-c2nc(-c3ccccc3)c(-c3ccc(F)cc3)[nH]2)c1	0.35*
O=C(Nc1ccc2oc(-c3ccccc3Cl)nc2c1)c1ccc(F)cc1	1
N#Cc1nc(COc2ccccc2F)oc1N1CCN(c2ccccc2)CC1	0.48*
O=C(Nc1ccc(Cl)cc1)Nc1ccc(Nc2ccccc2)cc1	0.89
Cc1nc2ccccn2c1-c1csc(Nc2ccc(N(C)C)cc2)n1	0.47*
COc1ccc(-c2nc(CSCC(=O)NCc3ccccc3)c(C)o2)cc1OC	1.1
O=C(NC1CC1)c1ccc2c(c1)N(Cc1ccccc1)C(=O)c1ccccc1S2	0.83
COc1cc(OC)cc(-c2nc(-c3ccc(C)cc3)no2)c1	1.2
COc1cccc(CN2C(=O)c3ccccc3C2C(=O)NC2CCCC2)c1 (stereo unspecified)	0.77
O=C(NCc1ccc(Cl)cc1)c1cnn2c(C(F)(F)F)cc(-c3ccccc3)nc12	1.1
COc1ccc(S(=O)(=O)Nc2ccc(-c3cn4cccc(C)c4n3)cc2)cc1	1.1
CN(Cc1ccccc1)S(=O)(=O)c1ccc(C(=O)Nc2nnc(-c3ccc(F)cc3)o2)cc1	0.14*
Cc1c(NC(=O)c2ncn[nH]2)cccc1-c1nc2cc(Cl)ccc2o1	0.12*
O=C(Nc1nnc(C2CC2)o1)c1ccc(S(=O)(=O)N2CCCCC2)cc1	0.012*
COc1ccc(C2C(Oc3ccccc3C)C(=O)N2c2cccc(C(F)(F)F)c2)cc1OC (stereo unspecified)	1
COC(=O)c1ccc(Nc2nc(N3CCN(C)CC3)c3ccccc3n2)cc1	1
CCCCNC(=O)CC(C(=O)N1CCc2ccccc21)n1ccnc1 (stereo unspecified)	1
COc1ccccc1OCCCCc1c(C)n[nH]c1C	0.97
Cc1ccc(S(=O)(=O)c2nc(-c3cccc(C)c3)oc2NCc2ccccc2)cc1	0.84
Cc1oc(-c2cccc(Cl)c2)nc1CN1CCCC(C(=O)NC2CCCc3ccccc32)C1 (stereo unspecified)	0.97
SMILES	CBX7 AlphaScr
CCN(CC)S(=O)(=O)c1ccc(C(=O)Nc2nnc(C(C)C)s2)cc1	1.1
COc1ccc(C)cc1S(=O)(=O)NCCc1c(C)[nH]c2ccc(Br)cc12	1.1
O=C(CC1Sc2ccc(C(F)(F)F)cc2NC1=O)Nc1cccc2ccccc12 (stereo unspecified)	1
Cc1ccc(NC(=O)Cn2cnc3sc(C)c(C)c3c2=O)cc1F	0.98
Cc1ccc(-c2nnc(Nc3cccc(O)c3)c3ccccc23)cc1S(N)(=O)=O	0.93
CCCCOc1nnc(-c2ccc(Cl)cc2)c2ccccc12	0.79
Cc1nnc(NC(=O)c2ccc(S(=O)(=O)N3CC(C)CC(C)C3)cc2)o1 (stereo unspecified)	0.39*
COc1ccc(S(=O)(=O)Nc2cccc(C)c2C)c2cccnc12	1
COc1ccc(-c2nc(-c3ccccc3F)[nH]c2-c2ccc(OC)cc2)cc1	0.47*
Cc1nc2cc(NC(=O)c3ccc(S(=O)(=O)N(C)Cc4ccccc4)cc3)ccc2s1	0.95
COc1ccc(-n2cnc3cc(NCc4cccc5ccccc45)ccc32)cc1	0.31*
Cc1ccc2nc(-c3ccccn3)c(Nc3ccccc3C)n2c1	0.0067*
CCn1c(C(=O)N2CCCC(C(=O)NC3CCCC3)C2)cc2sccc21 (stereo unspecified)	0.93
CCOc1ccc(N2C(=O)CC(NCCc3ccccn3)C2=O)cc1 (stereo unspecified)	0.86
O=C(Nc1sc2c(c1C(=O)N1CCCCC1)CCCC2)c1ccccc1F	0.85
COc1ccc(NC(=O)Cn2nc(Cc3ccncc3)c3ccccc3c2=O)cc1Cl	1
CCOc1ccccc1NC(=O)C1CCCN(S(=O)(=O)c2c(C)noc2C)C1 (stereo unspecified)	1.2
COC(=O)c1c[nH]n2c(=O)c(Cc3cccc(C)c3)c(C)nc12	1.1
Cc1c(NC(=O)c2ccccc2F)cccc1-c1nc2ccccc2s1	1.1
CCCCNC(=O)c1ccc(NC2=NC3CS(=O)(=O)CC3S2)cc1 (stereo unspecified)	1.2
COC(=O)c1c[nH]n2c(NC3CCCCC3)c(-c3ccc(OC)cc3)nc12	0.32*
CCOc1ccccc1NC(=O)CSc1nccn1-c1cccc(C)c1	0.76
CCc1nnc(NC(=O)c2ccc(S(=O)(=O)N(C)c3ccccc3)cc2)o1	0.68
O=C(Nc1cccc2cccnc12)c1ccccc1O	1
CCOc1ccc(CN(C)CCc2ccccn2)cc1	0.47*
SMILES	CBX7 AlphaScr
COc1ccccc1C(=O)NC(C)C(c1cccs1)N1CCN(c2ccc(F)cc2)CC1 (stereo unspecified)	0.69
Cc1ccccc1NC(=O)C(NS(=O)(=O)c1ccc2c(c1)CCC(=O)N2)c1ccccc1 (stereo unspecified)	1
COc1ccc(CCNC(=O)CCCn2nc(C)c3cc(F)ccc32)cc1OC	0.92
Cc1ccc(OCc2nc(C#N)c(N3CC(C)CC(C)C3)o2)cc1 (stereo unspecified)	0.53
C=CCN(CC=C)S(=O)(=O)c1ccc(C(=O)Nc2nnc(CC)o2)cc1	0.064*
O=C(NCc1ccc(F)cc1)C1C2C=CC3(CN(Cc4ccccc4Cl)C(=O)C13)O2 (stereo unspecified)	1
CCOCCCNC(=O)C1CCCN(c2nc3ccc(OCC)cc3s2)C1 (stereo unspecified)	1.1
COc1ccc(C(=O)Nc2c3c(nn2-c2cccc(Cl)c2)CS(=O)(=O)C3)cc1OC	0.88
Cc1nc2cc(C(=O)NCCc3ccccc3)ccc2n1-c1ccc(F)c(F)c1	1
CCOC(=O)c1cnc2c(C)cc(Cl)cc2c1Nc1cccc(C(=O)O)c1	0.76
Cc1ccc2cc(CCNC(=O)c3cccc(Br)c3)c(=O)[nH]c2c1	1
COc1ccc(-n2c(-c3ccc(C)cc3)cc3c2CC(C)(C)CC3=O)cc1	0.95
COc1ccc(-c2nnc(NC(=O)c3ccc(S(=O)(=O)N(C)C)cc3)o2)cc1	0.037*
Cc1ccc(S(=O)(=O)Nc2ccccc2CNc2cccc3cccnc23)cc1	0.92
COc1cc2c(cc1OC)C1C(C(=O)NCCCN3CCN(C)CC3)c3ccccc3C(=O)N1CC2 (stereo unspecified)	1
CCN1CCN(c2cc(C)c3cc(NC(=O)CCC(=O)N4CCN(C)CC4)ccc3n2)CC1	0.96
COc1ccccc1N1CCN(Cc2cc(Cl)c3cccnc3c2O)CC1	0.00087*
O=C(Cn1cc(S(=O)(=O)c2ccccc2)c(=O)c2cc(Cl)ccc21)Nc1ccccc1	1.1
Cc1cccc(NC(=O)CSc2nccn2-c2ccc(Cl)cc2)c1	0.45*
CC1CCC(NC(=O)C2(C)CCC(=O)N2Cc2ccc(F)cc2)CC1 (stereo unspecified)	0.86
CCN1CCc2c(sc(NC(=S)NC(=O)c3c(Cl)cnn3C)c2C(N)=O)C1	0.89
CCCSCCCNC(=O)c1ccc2c(c1)N=C(CC)c1cc(C)ccc1S2	0.93
CCc1nnc(NC(=O)c2ncn[nH]2)s1	0.38*
Cc1ccc(NC(=O)C2CC2(c2ccccc2)c2ccccc2)cc1C (stereo unspecified)	1
c1ccc(CNc2ccc3nncn3n2)cc1	0.96
O=C1CC(N2CCN(c3ncccn3)CC2)C(=O)N1c1ccccc1 (stereo unspecified)	1
Cc1ccc(NC(=O)Cn2cc(S(=O)(=O)c3ccc(C)cc3)c(=O)c3cc(C)ccc32)cc1	0.83
